# Source: PubChem BioAssay (The Scripps Research Institute Molecular Screening Center)
# An excerpt weighted towards active compounds, which were near 3.4% of everything screened.
# GPR151 activ = activators of human GPR151, primary screen, cell-based, PathHunter beta-arrestin, luminescence; G-protein coupled receptor 151 (Homo sapiens), Q8TDV0; activation, % at 11.2 µM; actives 1% (n = 650,000); PathHunter beta-arrestin GPR151 cells; in the data active means activation above about 4.9%;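 further: 0% = median of compound wells and 100% = cells with positive control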
# MITF primary = MITF inhibitors, primary screen, biochemical, AlphaScreen, human | Microphthalmia-associated transcription factor (Homo sapiens), O75030 | actives 0.91% (n = 650,000) | inhibition, % at 2.6 µM | AlphaScreen MITF homodimerization, bead proximity signal | AID 1259374, 2018; in the data active means inhibition above about 50%;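 further: 0% = vehicle wells with protein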
# Target sequence (O75030 whole entry, looked up): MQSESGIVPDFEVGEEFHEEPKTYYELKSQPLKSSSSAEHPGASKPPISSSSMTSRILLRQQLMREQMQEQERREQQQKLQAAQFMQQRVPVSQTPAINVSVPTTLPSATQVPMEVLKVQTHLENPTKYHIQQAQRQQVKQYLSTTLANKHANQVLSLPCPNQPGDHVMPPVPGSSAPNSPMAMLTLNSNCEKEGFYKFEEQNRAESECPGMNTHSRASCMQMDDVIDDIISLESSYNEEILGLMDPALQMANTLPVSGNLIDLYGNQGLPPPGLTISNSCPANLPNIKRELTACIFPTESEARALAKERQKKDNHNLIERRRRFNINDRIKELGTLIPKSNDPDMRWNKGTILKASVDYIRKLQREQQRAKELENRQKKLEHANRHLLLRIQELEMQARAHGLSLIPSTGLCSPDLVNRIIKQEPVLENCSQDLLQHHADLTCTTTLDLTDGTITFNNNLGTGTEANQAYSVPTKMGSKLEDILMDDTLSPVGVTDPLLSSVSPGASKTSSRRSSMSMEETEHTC
# FBW7 activator = FBW7 E3 ligase activators, primary screen, biochemical, AlphaScreen, human; F-box/WD repeat-containing protein 7 (Homo sapiens), Q969H0; AlphaScreen FBW7–phospho-cyclin E peptide binding, activator screen; normalized activity (activation), % at 26.1 µM; actives 0.13% (n = 650,000); AID 1259310, 2017; in the data active means normalized activity above about 1.9%;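 further: purified mutant Fbw7 with reduced substrate affinity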
# TEAD-YAP inh = TEAD-YAP interaction inhibition, primary screen, TEAD-YAP interaction inhibitor project, luminescence, HEK-TIYL cells. TEAD-Gal4/YAP UAS-luciferase luminescence. inhibition, % at 9.12 µM. actives 1.4% (n = 640,000). AID 1259422, 2018; in the data active means inhibition above about 32%;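 further: 0% = median of test compound wells and 100% = reference inhibitor wells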
# GPR151 confirm = GPR151 activators, triplicate retest, confirmation, cell-based, PathHunter beta-arrestin, luminescence; AID 1508609, 2020; activation, % at 11.2 µM; 6,700 tested, under 10 active; shares compounds with GPR151 activ; GPR151 PathHunter beta-arrestin cells, 90 min; % of EA-reagent control over plate median;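 active means mean percent activation across replicates above the confirmation screen cutoff of 4.91%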
# GPR119 ag = GPR119 activators in beta-arrestin cells, counter-screen for GPR151 activator project, cell-based, PathHunter beta-arrestin, luminescence, triplicate; activation, % at 11.2 µM; AID 1508611, 2020; shares compounds with GPR151 activ; actives 0.3% (n = 6,700); 90 min; 0 = compound-well median, 100 = enzyme-acceptor control;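 active means mean percent activation in the counterscreen above 29.09%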;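 further: counterscreen on off-target GPR119 to flag nonselective hits from the GPR151 activator screen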
# Numbers without * were called inactive; . = not tested or not shown; ! = not confirmed by another sample.
SMILES,GPR151 activ,MITF primary,FBW7 activator,TEAD-YAP inh,GPR151 confirm,GPR119 ag
Cc1cccc(Nc2ccc(N3CCN(C(=O)CCc4ccccc4)CC3)nn2)n1,2,-3,0,-1,.,.
C=CCNCCCOc1ccc(Br)cc1Cl,-3,15,0,-18,.,.
O=C(NCc1cccc(C(F)(F)F)c1)c1ccc2nc(N3CCCC3CO)sc2c1 (stereo unspecified),-2,11,0,1,.,.
COC(=O)c1ccccc1NC(=O)Cc1ccc(F)cc1,1,-21,0,-9,.,.
CCOc1cc(/C=N/Nc2nc3c(c(=O)[nH]c(=O)n3C)n2CC(C)C)ccc1O,6.6*,4,0,1,1,5
Cc1[nH]c2ccccc2c1SCCNC(=O)c1ccc(N2C(=O)CCC2=O)cc1,6.2*,-2,0,7,-1,2
CCOC(=O)C1=C(C)N=c2s/c(=C\c3cc(C)n(-c4ccc(C(=O)O)cc4)c3C)c(=O)n2C1c1ccc(OC)cc1 (stereo unspecified),-1,4,0,-32,.,.
CCOC(=O)c1sc(N2C(=O)C(=O)/C(=C(/O)c3ccccc3)C2c2ccc(C)o2)nc1C (stereo unspecified),0,21,0,-1,.,.
COc1ccc(CNC(=O)CN(C)S(=O)(=O)c2ccc(Cl)cc2)cc1,5.4*,13,0,4,0,-5
CCN1C(=O)S/C(=C/c2ccc(C(=O)O)cc2)C1=O,-1,14,0,-15,.,.
COc1ccc(-c2cn3c(C(=O)N4CCc5ccccc54)csc3n2)cc1,19*,-8,0,5,0,-2
CC12C=CC(C)(O1)C1C(=O)N(c3ccc(-c4ccccc4)cc3)C(=O)C12 (stereo unspecified),5.7*,-13,0,-3,-1,-15
CCOC(=O)N1CCC(NC(=O)CC(NS(=O)(=O)c2ccc(C)cc2)c2ccc(OC)cc2)CC1 (stereo unspecified),1,-10,0,-4,.,.
CCOc1ccc(NC(=O)N2CCC(CN3CCCCCC3)CC2)cc1,-1,5,0,-3,.,.
CC(CN1c2ccccc2Sc2ccccc21)N(C)C (stereo unspecified),7.4*!,-7,0,-7,-1,-5
O=C(CCNc1c(N2CCCC2)c(=O)c1=O)NC1CCCCCC1,7.2*,1,0,-4,0,2
O=C1N[C@@H](COCc2ccccc2)C(=O)N2CCN(C(=O)Oc3ccc(Cl)cc3)C[C@H]12,2,-7,0,2,.,.
Cc1no[n+]([O-])c1COc1ccccc1C=C1C(=O)NC(=S)NC1=O,6.2*,29,0,-1,0,-1
NC(=O)c1ccccc1Nc1ccnc(Nc2ccc(N3CCOCC3)cc2)c1,0,-5,0,27,.,.
Cc1cc(NCc2cccnc2)n2nc(-c3ccc(F)cc3)cc2n1,1,24,0,-23,.,.
Cc1cc(N2C(=O)C3C4CC(c5ccccc5)C(C4)C3C2=O)no1 (stereo unspecified),11*,-1,0,1,1,-4
O=C(Cn1c(-c2cccnc2)nc2ccccc21)NCc1ccccc1Cl,5.6*,7,0,-8,0,2
Cc1cccc(Cc2c(C)nc3c(C(=O)NCC4CCCO4)cnn3c2C)c1 (stereo unspecified),5.1*,-10,0,-1,0,-1
CCCCOC(=O)CSc1nc(N)c(C#N)c(-c2ccccc2Cl)c1C#N,0,2,0,2,.,.
CCOC(=O)CC(C(C)C)N(Cc1ccc(Cl)c([N+](=O)[O-])c1)S(=O)(=O)c1ccc(Cl)cc1 (stereo unspecified),9.1*,9,0,-8,-1,-10
SMILES,GPR151 activ,MITF primary,FBW7 activator,TEAD-YAP inh,GPR151 confirm,GPR119 ag
COC(=O)CCC(C)C1CCC2C3CC[C@@H]4C[C@H](O)CC[C@]4(C)C3C[C@H](O)[C@]12C (stereo partly specified),6.4*,16,0,4,0,8
CCOC(=O)c1cccc(C(=O)Nc2ccccc2C(=O)OC)n1,-2,21,0,1,.,.
c1ccc2c(c1)CCN(c1nc(NCCN3CCOCC3)c3ncn(-c4ccsc4)c3n1)C2,0,10,0,-1,.,.
COC(=O)c1cnn(C(=O)c2ccc(OC)cc2)c1N,6.2*,6,0,-4,0,0
COc1ccc2cc3cc(NC(C)=O)c(=O)oc3nc2c1,1,2,0,-4,.,.
CCCCOc1ccc(C2C(C(=O)Nc3ccccc3)=C(C)Nc3ncnn32)cc1 (stereo unspecified),2,-13,0,1,.,.
COc1cc(Br)cc(C=Nc2ccc3[nH]ncc3c2)c1O,0,6,0,3,.,.
Cc1ccc(OCC(=O)Nc2ccc3oc(=O)ccc3c2)c(C)c1,5.5*,1,0,5,0,-5
O=C(Oc1ccc(I)cc1)c1ccc([N+](=O)[O-])cc1,6.1*,9,0,1,-1,-5
Cc1ccc(S(=O)(=O)NCC(=O)N2CCOC(c3ccccc3)C2)cc1C (stereo unspecified),1,-1,0,5,.,.
Cc1cccc2sc(N(Cc3ccccn3)C(=O)CCOc3ccccc3)nc12,5.8*,-6,0,-14,0,3
COC(=O)c1ccc(N2N=C(C)/C(=C/c3ccc(C)s3)C2=O)cc1,0,-3,0,2,.,.
CC1Cc2ccccc2N1C(=O)CSc1nnc(-c2ccccc2)n1C (stereo unspecified),-1,-15,0,1,.,.
O=C(Cc1ccc(F)cc1)NCC(c1ccsc1)N1CCCCCC1 (stereo unspecified),6.9*,-3,0,-10,0,-7
COc1ccccc1/C=C1\N=C(c2ccc(Cl)c([N+](=O)[O-])c2)OC1=O,0,-1,0,4,.,.
Cc1nn(Cc2ccc(F)cc2)c(C)c1N,15*,-7,0,-7,1,5
CCN(CC)S(=O)(=O)c1ccc(C(=O)NCc2nnc(SCC(=O)Nc3nccs3)n2-c2cc(C)ccc2C)cc1,0,-19,0,5,.,.
Cc1ccccc1OCc1n[nH]c(=S)n1C,7.2*,-6,0,5,0,-1
CC(=O)Nc1nnc(SCC(=O)N2CCN(c3ccccc3)CC2)s1,-1,-13,0,6,.,.
CC(=O)c1c(C)[nH]c(-c2csc(NC3CCCCC3)n2)c1C,-1,-9,1,-4,.,.
O=C(NC1(C(F)(F)F)NC(=O)N(c2ccc(F)cc2)C1=O)c1ccc(F)cc1 (stereo unspecified),1,5,0,11,.,.
CC(C)CCn1nc(C(=O)NN)c2ccccc2c1=O,6.0*,1,0,-3,1,7
O=C(COC(=O)CCS(=O)(=O)c1ccccc1Cl)NC(=O)NCc1ccco1,6.4*,-2,0,2,2,0
